Compound activity: PubChem BioAssay, National Center for Advancing Translational Sciences (NCATS)
DT40 TDP1 no CPT – qHTS for Inhibitors of human tyrosyl-DNA phosphodiesterase 1 (TDP1): qHTS in cells in absence of CPT. DT40 Tdp1-/- hTDP1 cells, no CPT, ATP luminescence, 48 h. Potency, µM (titrated, usually from 46.2 µM), without a hit: at the top dose activity change, negative = growth inhibition, hits mostly inhibitors. actives 15% (n = 420,000). AID 686978, 2013; also: potency is read from the fitted curve at half-maximal effect; nearly all actives have a fitted effect of over 55% in size
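Stably hTDP1-transfected Tdp1-null chicken DT40 cells were treated with library compounds minus camptothecin and grown for at least 48 hr at 37 °C, after which cellular ATP was quantified by luminescence.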
TDP1 cell CPT – DT40-hTDP1 cell growth loss with CPT; chicken DT40 Tdp1-/-;hTDP1 cells + 20 nM CPT, ATP luminescence, 48 h; Potency, µM (doses to about 46.2 µM), for the others: at the highest dose activity change, negative = growth inhibition, most hits filed as inhibitors; actives 12% (n = 420,000); also: potency is read from the fitted curve at half-maximal effect; nearly all actives have a fitted effect of over 55% in size
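Chicken DT40 Tdp1-/- cells complemented with human TDP1, 400 cells/well, exposed to compounds plus 20 nM camptothecin for at least 48 h at 37 C; viability read as ATP content by CellTiter-Glo luminescence.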
ELG1 DNA repair – blocks ELG1-dependent DNA repair in HEK293T cells; HEK293T ELG1-luciferase reporter, luminescence, 16 h; DNA damage induced by 5-fluorouridine; Potency, µM (doses to about 46.1 µM), for inactives: at the top dose activity change, negative = inhibition, actives largely listed as inhibitors; actives 2.3% (n = 330,000); AID 504467; also: potency is read from the fitted curve at half-maximal effect; nearly all actives have a fitted effect of over 55% in size
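HEK293T cells expressing luciferase-tagged ELG1 (2,000/well) received 5-Fluorouridine plus compound or DMSO for 16 hr at 37 °C. Luciferase was read by ONE-Glo luminescence after 30 min at room temperature.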
IL-1B inflam inh – inhibitors of inflammasome signaling (IL-1 beta secretion); actives 4.7% (n = 360,000); AID 743279; activity change, % at 57.5 µM; THP-1 LPS/ATP IL-1B secretion, AlphaLISA, 16 h; hits give low values; in the data active = activity change below about -50%; inconclusive = mostly about -30% to -49%
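THP-1 cells pretreated 1 hr with compounds (up to 57.5 uM final), then stimulated with LPS (250 ng/mL final) plus ATP (1.25 mM final); secreted IL-1B measured by AlphaLISA after 16 hr, decreased signal indicating inhibition.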
HT1080-NT tox – kills 2HG-producing HT-1080-NT fibrosarcoma cells; HT-1080-NT fibrosarcoma viability, CellTiter-Glo ATP luminescence, 48 h; actives 1.6% (n = 360,000); Potency, µM (highest dose often 46.1 µM), for inactives: at the top dose activity, negative = less viability, usual class: cytotoxic;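 also: NT is the 2HG producing partner of a matched IDH1 knockdown line; potency is read from the fitted curve at half-maximal effect; 0% = DMSO-treated cells and -100% = media-only wells without cells; nearly all actives have a fitted effect of over 55% in size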
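Toxicity toward the 2HG-producing NT line was scored as %Activity, normalised to DMSO and no-cell wells, from CellTiter-Glo luminescence after 48 hours' treatment.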
HT1080 IDH1KD tx – HT-1080 IDH1 knockdown cell toxicity (counter line) | HT-1080 IDH1 knockdown viability, ATP luminescence, 48 h | Potency, µM (titrated, usually from 46.1 µM), inactives show at the highest dose activity, negative = toxicity, usual class: cytotoxic | actives 2% (n = 360,000);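 also: potency is read from the fitted curve at half-maximal effect; 0% = DMSO wells and -100% = cell-free medium wells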
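In this qHTS, HT-1080 cells depleted of IDH1 are exposed for 48 h at 37 °C to compound titrations. Toxicity is scored from CellTiter-Glo luminescence, with DMSO as full viability and medium alone as none.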
ELG1 Luc conf – inhibits ELG1-dependent DNA repair in HEK293T cells, confirmed; shares compounds with ELG1 DNA repair; HEK293T ELG1-luciferase levels, luminescence; cells co-treated with 5-fluorouridine; Potency, µM (titrated, usually from 46.1 µM), for the others: at the top dose activity change, negative = inhibition, hits mostly inhibitors; actives 68% (n = 670); also: potency is read from the fitted curve at half-maximal effect; nearly all actives have a fitted effect of over 55% in size
ELG1 MMS Luc – MMS-stimulated human ELG1 repair inhibition, confirmed; shares compounds with ELG1 DNA repair; HEK293T luciferase-tagged ELG1 level, MMS stimulated; Potency, µM (highest dose often 46.1 µM), for inactives: at the top dose activity change, negative = inhibition, usual class: inhibitors; actives 53% (n = 670); also: potency is read from the fitted curve at half-maximal effect; nearly all actives have a fitted effect of over 60% in size
ELG1 5-FU – confirmation of ELG1 repair inhibitors: viability with 5FU; shares compounds with ELG1 DNA repair; 670 tested, under 10 active; cell viability with 5-FU, ELG1-dependent repair; AID 624250; Potency, µM (series often up to 46.1 µM), for inactives: at the top dose activity change, negative = viability loss, usual class: cytotoxic;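 also: ELG1-luc HEK293T cells cotreated with 5-fluorouridine at 10 µM final; potency is read from the fitted curve at half-maximal effect; viability measured 16 h after compound addition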
ELG1 MMS viab – confirmation of ELG1 repair inhibitors: viability with MMS; shares compounds with ELG1 DNA repair; Cell viability with MMS, ELG1-dependent DNA repair; Potency, µM (series often up to 46.1 µM), for inactives: at the top dose activity change, negative = viability loss, actives largely listed as cytotoxic; actives 33% (n = 670); AID 624251;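 also: ELG1-luc HEK293T cells co-treated with 10 µM MMS; potency is read from the fitted curve at half-maximal effect; viability read 16 h after compound addition; nearly all actives have a fitted effect of over 60% in size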
Cell viab unstim – counter-screen for ELG1 repair inhibitors: unstimulated cell viability | shares compounds with ELG1 DNA repair | cell viability counter-screen, unstimulated, luminescence | Potency, µM (doses to about 45.9 µM), without a hit: at the highest dose activity change, negative = loss of viability, most hits filed as cytotoxic | actives 8% (n = 900);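 also: potency is read from the fitted curve at half-maximal effect; compound exposure lasted 16 hours before reading; nearly all actives have a fitted effect of over 55% in size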
* = called active by the depositor; u = inconclusive; x = not tested or not shown. Rows were chosen to be rich in hits. Some 19% of all compounds tested hit in one or more screens of this group. Unless noted, calls follow the shape of the dose curve; as a rule, active = well fitted curve in the direction sought with a large enough effect; inconclusive = small, poorly fitted or top-dose-only effect, or another doubt; inactive = no such curve, though single readings can be large; an effect the other way counts as inactive or inconclusive. Unless noted, % is scaled to controls: 0 for no effect and ±100 for the full control effect.

SMILES	DT40 TDP1 no CPT	TDP1 cell CPT	ELG1 DNA repair	IL-1B inflam inh	HT1080-NT tox	HT1080 IDH1KD tx	ELG1 Luc conf	ELG1 MMS Luc	ELG1 5-FU	ELG1 MMS viab	Cell viab unstim
CC(NC(=O)c1ccco1)C(=O)N1CCCCC1 (stereo not given)	7.6%	4.0%	18.0%	-8.2	-0.6%	7.2%	x	x	x	x	x
CCOCCn1ccc2c(OCC(=O)Nc3cc(OC)ccc3OC)cccc2c1=O	9.2µM*	u	4.11µM*	-10.8	-3.9%	-1.3%	11.2µM*	15.8µM*	u	u	u
COc1ccc(CCN2C(=O)c3cccc4c(C(=O)N5CCCCC5)ccc(c34)C2=O)cc1OC	u	16.4µM*	3.66µM*	-2.9	1.5%	3.6%	7.91µM*	7.91µM*	u	11.2µM*	14.1µM*
Cc1nc2cc(NC(=O)c3cccc(S(C)(=O)=O)c3)ccc2o1	0.4%	-1.2%	u	3.0	9.9%	8.5%	x	x	x	x	x
O=c1oc2ccc(Cl)cc2cc1-c1cn2c(n1)sc1ccccc12	0.4%	-12.7%	x	x	x	x	x	x	x	x	x
Cc1ccc(C(=O)NC2CCCCC2)cc1S(=O)(=O)N1CCCC1	-0.2%	-12.8%	u	0.0	3.2%	-0.2%	x	x	x	x	x
CCCCSCCCNC(=O)c1cc(-c2cccnc2)nc2ccc(S(=O)(=O)N3CCC(C)CC3)cc12	-17.3%	2.7%	x	x	x	x	x	x	x	x	x
COC(=O)Cc1cc(=O)n2[nH]c(C)c(-c3ccccc3)c2n1	-5.8%	2.8%	10.9%	-1.1	-0.5%	13.1%	x	x	x	x	x
